Measurements published in the supplement of paper PMC10849652.
About 7,900 targets were measured; listed, in parts, are those with a hit and a random draw of the rest. About 0.6% of all pairs of compound and target were hits. Unmarked numbers belong to inactive results.

How the values were obtained:
Assay in all cases: log2 fold change, soluble protein after heating vs DMSO (PISA); higher = thermal stabilisation; K562 cells, 10 uM, 30 min; active = over 0.2 and 3.5 SD of the protein, either way, in both replicates (recomputed)
saracatinib = compound: CN1CCN(CCOc2cc(OC3CCOCC3)c3c(Nc4c(Cl)ccc5c4OCO5)ncnc3c2)CC1 [saracatinib]
In short: (§1)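 K562 cells at 2×10^6 cells/mL were exposed to 10 μM compound for 30 min, then aliquots were heated for 3 min across 48°C-58°C, pooled, and extracted in PBS containing 0.5% NP-40 at 4°C. The supernatant after 21,000xg for 90 min was taken as soluble protein and measured by TMTpro 16plex LC-MS/MS with channel sums equalised. Thermal stability is reported relative to control samples, with values from duplicates. Fold changes are given on a log2 scale.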

sotrastaurin = compound: CN1CCN(c2nc(C3=C(c4c[nH]c5ccccc45)C(=O)NC3=O)c3ccccc3n2)CC1 [sotrastaurin]
In short: as §1

alvocidib = compound: CN1CC[C@H](c2c(O)cc(O)c3c(=O)cc(-c4ccccc4Cl)oc23)[C@H](O)C1 [alvocidib]
In short: as §1

Tubastatin A = compound: CN1CCc2c(c3ccccc3n2Cc2ccc(C(=O)NO)cc2)C1 [Tubastatin A]
In short: as §1

[1] = compound: CNC(=O)C1=CC=CC=C1NC2=NC(=NC=C2Cl)NC3=C(C=C(C=C3)N4CCOCC4)OC
In short: as §1

defactinib = compound: CNC(=O)c1ccc(Nc2ncc(C(F)(F)F)c(NCc3nccnc3N(C)S(C)(=O)=O)n2)cc1 [defactinib]
In short: as §1

rucaparib = compound: CNCc1ccc(-c2[nH]c3cc(F)cc4c3c2CCNC4=O)cc1 [rucaparib]
In short: as §1

[2] = compound: CNc1nc(-c2ccc3c(N)n[nH]c3c2)cc(N2C[C@@H](C(=O)NC3CCCCC3)CC[C@H]2C)n1
In short: as §1

encorafenib = compound: COC(=O)N[C@@H](C)CNc1nccc(-c2cn(C(C)C)nc2-c2cc(Cl)cc(NS(C)(=O)=O)c2F)n1 [encorafenib]
In short: as §1

[3] = compound: COC(=O)[C@H](CCSC)NC(=O)C1=C(C=C(C=C1)NC[C@H](CS)N)C2=CC=CC=C2
In short: as §1

Sequence of UniProt Q9NPQ8 (Q9NPQ8 whole entry, looked up): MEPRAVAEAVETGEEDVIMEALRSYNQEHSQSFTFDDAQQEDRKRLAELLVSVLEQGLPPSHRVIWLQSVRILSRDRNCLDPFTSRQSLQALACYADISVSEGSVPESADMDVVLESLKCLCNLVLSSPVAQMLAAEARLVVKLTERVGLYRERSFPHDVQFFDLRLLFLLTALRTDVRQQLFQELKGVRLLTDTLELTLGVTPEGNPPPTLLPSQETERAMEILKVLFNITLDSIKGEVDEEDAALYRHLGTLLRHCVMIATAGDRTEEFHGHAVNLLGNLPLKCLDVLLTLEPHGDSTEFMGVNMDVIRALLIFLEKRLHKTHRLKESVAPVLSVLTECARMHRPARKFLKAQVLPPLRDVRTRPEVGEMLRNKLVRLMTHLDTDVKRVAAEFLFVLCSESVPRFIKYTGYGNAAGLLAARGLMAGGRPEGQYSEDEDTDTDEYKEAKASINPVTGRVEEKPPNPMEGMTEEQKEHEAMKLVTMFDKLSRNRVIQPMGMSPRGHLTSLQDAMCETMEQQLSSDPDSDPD
Sequence of UniProt Q5VUM1 (Q5VUM1 whole entry, looked up): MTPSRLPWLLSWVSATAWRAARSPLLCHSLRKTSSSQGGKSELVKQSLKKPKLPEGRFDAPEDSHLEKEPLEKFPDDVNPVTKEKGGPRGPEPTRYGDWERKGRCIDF
Sequence of UniProt Q13464 (Q13464 whole entry, looked up): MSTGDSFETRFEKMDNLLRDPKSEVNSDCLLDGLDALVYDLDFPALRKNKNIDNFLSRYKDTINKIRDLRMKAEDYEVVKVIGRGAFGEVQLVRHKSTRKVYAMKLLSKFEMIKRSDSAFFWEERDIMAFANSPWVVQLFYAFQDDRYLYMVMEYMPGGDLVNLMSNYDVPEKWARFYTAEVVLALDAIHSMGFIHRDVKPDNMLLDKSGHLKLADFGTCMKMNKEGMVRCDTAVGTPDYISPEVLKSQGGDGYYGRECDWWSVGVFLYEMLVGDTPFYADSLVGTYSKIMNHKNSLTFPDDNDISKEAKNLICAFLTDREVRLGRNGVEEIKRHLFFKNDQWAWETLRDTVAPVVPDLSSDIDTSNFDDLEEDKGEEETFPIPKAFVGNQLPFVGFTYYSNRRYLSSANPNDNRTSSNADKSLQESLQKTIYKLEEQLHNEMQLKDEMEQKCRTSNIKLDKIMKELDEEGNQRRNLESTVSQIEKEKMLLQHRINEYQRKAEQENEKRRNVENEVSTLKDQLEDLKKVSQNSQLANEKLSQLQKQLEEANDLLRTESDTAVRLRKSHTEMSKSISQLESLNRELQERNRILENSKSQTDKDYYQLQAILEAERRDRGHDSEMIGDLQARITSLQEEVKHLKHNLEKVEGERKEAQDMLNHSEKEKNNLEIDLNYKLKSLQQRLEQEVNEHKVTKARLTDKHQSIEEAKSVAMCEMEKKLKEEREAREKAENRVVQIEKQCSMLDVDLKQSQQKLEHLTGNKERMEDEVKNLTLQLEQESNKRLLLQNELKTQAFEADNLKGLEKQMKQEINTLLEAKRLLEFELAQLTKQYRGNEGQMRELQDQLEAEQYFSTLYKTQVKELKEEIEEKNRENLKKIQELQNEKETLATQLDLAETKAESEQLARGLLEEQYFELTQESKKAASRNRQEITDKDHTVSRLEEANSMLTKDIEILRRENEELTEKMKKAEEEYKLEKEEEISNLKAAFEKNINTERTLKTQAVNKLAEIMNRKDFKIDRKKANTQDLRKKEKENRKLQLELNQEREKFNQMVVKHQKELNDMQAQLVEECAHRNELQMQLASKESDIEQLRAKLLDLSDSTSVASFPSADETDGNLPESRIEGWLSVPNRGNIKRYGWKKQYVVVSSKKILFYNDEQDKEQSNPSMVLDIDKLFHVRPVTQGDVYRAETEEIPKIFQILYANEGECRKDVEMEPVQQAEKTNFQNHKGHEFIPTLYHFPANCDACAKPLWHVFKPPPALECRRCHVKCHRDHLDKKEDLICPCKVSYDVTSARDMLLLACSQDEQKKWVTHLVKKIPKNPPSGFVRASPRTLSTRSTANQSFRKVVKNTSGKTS
Sequence of UniProt Q13530 (Q13530 whole entry, looked up): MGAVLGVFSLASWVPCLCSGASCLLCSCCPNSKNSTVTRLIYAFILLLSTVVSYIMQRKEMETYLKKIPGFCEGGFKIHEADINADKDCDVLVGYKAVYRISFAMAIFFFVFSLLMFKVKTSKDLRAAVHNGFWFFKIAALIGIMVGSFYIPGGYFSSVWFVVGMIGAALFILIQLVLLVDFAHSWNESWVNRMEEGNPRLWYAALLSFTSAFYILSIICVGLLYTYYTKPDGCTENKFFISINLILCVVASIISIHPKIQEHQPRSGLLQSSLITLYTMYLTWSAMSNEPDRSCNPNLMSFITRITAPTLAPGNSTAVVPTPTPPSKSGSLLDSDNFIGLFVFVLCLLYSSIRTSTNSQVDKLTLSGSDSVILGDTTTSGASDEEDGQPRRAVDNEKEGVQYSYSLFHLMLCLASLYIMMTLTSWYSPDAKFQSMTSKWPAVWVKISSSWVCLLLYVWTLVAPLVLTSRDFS
Sequence of UniProt Q96EE3 (Q96EE3 whole entry, looked up): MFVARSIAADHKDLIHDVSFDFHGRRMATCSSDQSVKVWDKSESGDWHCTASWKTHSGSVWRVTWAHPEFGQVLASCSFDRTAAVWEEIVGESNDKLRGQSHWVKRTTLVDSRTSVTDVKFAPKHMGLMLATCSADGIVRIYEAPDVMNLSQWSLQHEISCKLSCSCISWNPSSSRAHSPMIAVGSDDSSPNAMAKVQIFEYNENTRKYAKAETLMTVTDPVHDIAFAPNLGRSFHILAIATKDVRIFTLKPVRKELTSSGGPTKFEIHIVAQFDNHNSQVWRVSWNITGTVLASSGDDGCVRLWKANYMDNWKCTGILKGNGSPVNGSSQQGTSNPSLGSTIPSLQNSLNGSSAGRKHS
Sequence of UniProt Q9GZR1 (Q9GZR1 whole entry, looked up): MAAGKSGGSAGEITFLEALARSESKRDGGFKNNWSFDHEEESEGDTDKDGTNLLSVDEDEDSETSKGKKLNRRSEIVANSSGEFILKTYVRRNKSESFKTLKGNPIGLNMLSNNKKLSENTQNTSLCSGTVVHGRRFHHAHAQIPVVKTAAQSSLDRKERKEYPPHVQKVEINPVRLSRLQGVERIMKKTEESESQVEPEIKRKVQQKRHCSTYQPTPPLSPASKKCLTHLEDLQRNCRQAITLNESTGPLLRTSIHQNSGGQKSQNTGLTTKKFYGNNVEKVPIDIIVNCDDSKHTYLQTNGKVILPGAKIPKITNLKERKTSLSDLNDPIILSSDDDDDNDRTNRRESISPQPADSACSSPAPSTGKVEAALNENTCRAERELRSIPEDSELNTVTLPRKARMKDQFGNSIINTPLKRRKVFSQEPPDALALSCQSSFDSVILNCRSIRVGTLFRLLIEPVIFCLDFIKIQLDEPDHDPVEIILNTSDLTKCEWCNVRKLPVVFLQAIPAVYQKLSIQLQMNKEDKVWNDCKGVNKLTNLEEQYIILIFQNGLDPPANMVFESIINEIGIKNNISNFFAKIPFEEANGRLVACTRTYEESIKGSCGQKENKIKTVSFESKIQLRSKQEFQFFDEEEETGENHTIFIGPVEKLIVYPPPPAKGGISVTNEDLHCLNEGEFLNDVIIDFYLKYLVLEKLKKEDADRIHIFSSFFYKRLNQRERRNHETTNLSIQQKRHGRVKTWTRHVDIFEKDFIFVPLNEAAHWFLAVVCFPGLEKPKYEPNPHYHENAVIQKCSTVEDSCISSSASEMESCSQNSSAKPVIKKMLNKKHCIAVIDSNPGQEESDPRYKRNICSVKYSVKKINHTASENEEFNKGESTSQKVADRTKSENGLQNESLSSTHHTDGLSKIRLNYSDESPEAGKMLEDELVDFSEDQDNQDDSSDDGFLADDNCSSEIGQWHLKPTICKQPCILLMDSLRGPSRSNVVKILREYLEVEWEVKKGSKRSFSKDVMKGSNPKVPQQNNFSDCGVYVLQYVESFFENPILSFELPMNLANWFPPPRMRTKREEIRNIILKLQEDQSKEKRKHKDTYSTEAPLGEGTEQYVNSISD
Sequence of UniProt O00767 (O00767 whole entry, looked up): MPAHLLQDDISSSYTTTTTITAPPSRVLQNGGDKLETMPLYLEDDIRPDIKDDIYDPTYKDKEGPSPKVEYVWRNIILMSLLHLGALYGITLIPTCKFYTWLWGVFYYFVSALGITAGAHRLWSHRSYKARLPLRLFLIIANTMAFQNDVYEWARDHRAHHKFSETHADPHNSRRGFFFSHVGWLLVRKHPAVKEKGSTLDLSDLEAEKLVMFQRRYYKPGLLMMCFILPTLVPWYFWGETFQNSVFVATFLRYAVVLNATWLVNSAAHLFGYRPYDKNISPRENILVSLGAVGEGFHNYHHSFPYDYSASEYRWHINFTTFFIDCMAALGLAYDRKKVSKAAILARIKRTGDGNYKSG
Sequence of UniProt Q9BVS4 (Q9BVS4 whole entry, looked up): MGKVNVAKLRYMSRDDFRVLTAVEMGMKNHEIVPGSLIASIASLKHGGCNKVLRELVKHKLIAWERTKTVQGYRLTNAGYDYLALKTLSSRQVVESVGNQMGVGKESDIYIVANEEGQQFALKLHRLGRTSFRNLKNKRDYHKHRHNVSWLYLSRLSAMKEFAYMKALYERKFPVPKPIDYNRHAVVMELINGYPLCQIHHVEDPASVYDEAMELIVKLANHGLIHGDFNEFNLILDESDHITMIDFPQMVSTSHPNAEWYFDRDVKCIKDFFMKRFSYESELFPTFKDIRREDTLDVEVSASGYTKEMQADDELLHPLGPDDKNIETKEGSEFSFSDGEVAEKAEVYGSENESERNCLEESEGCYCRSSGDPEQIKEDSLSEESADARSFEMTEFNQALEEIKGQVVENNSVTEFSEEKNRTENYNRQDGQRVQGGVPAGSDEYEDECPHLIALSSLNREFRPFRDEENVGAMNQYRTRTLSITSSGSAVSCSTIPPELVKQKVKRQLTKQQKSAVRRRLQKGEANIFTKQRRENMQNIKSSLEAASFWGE
Sequence of UniProt P60602 (P60602 whole entry, looked up): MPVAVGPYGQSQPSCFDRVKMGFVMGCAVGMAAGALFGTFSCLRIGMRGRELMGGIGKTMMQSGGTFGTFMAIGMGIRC

| Target | log2 fold change (saracatinib) | log2 fold change (sotrastaurin) | log2 fold change (alvocidib) | log2 fold change (Tubastatin A) | log2 fold change [1] | log2 fold change (defactinib) | log2 fold change (rucaparib) | log2 fold change [2] | log2 fold change (encorafenib) | log2 fold change [3] |
| --- | --- | --- | --- | --- | --- | --- | --- | --- | --- | --- |
| SART3, A0A499FI31 | -0.011 | -0.13 | -0.291 (active) | 0.035 | 0.021 | -0.448 (active) | -0.156 | -0.041 | 0.025 | 0.001 |
| RSRC2 (UniProt Q7L4I2) | 0.015 | 0.049 | 0.055 | -0.055 | -0.125 | -0.048 | -0.004 | -0.016 | -0.005 | 0.024 |
| SERINC3 (UniProt Q13530) | 0.002 | 0.119 | 0.134 | -0.06 | -0.043 | -0.016 | 0.006 | -0.216 | -0.017 | -0.065 |
| ROCK1 (UniProt Q13464) | -0.006 | -0.056 | -0.052 | -0.009 | -0.016 | -0.023 | 0.021 | 0.122 | 0.031 | -0.015 |
| RIOK3 (UniProt O14730) | 0.029 | -0.006 | -0.002 | 0.012 | -0.029 | -0.01 | -0.132 | -0.039 | -0.02 | -0.002 |
| SIDT2 isoform 2 (UniProt Q8NBJ9) | 0.08 | 0.024 | 0.047 | -0.083 | 0.104 | -0.064 | -0.002 | -0.088 | -0.053 | -0.176 |
| SEH1L isoform 1 (UniProt Q96EE3) | 0.009 | -0.022 | 0.018 | -0.015 | -0.029 | -0.012 | -0.016 | -0.053 | 0.025 | -0.007 |
| SLC1A5 (UniProt Q15758) | 0 | 0.064 | -0.027 | -0.023 | -0.09 | -0.01 | -0.015 | 0.033 | -0.045 | 0.058 |
| SCAMP2 (UniProt O15127) | 0.084 | 0.096 | -0.155 | 0.019 | 0.027 | -0.086 | -0.321 | 0.028 | 0.349 | 0.101 |
| RPS5 (UniProt P46782) | -0.038 | 0.018 | 0.167 | 0.084 | 0.065 | 0.121 | 0.096 | 0.103 | 0.054 | -0.026 |
| RNPEP (UniProt Q9H4A4) | -0.02 | -0.038 | -0.106 | 0.064 | 0.034 | -0.036 | -0.004 | 0.04 | -0.005 | -0.041 |
| RDH13 (UniProt Q8NBN7) | -0.084 | 0.027 | -0.097 | -0.063 | -0.062 | -0.043 | 0.029 | 0.016 | 0.014 | -0.016 |
| RNF187 (UniProt Q5TA31) | -0.069 | 0.001 | -0.092 | 0.196 | -0.084 | -0.047 | -0.139 | 0.05 | -0.042 | -0.05 |
| RARS2 (UniProt Q5T160) | 0.005 | -0.101 | -0.086 | -0.056 | -0.035 | -0.064 | 0.003 | -0.042 | 0.026 | -0.003 |
| RIC8A isoform 3 (UniProt Q9NPQ8) | 0.008 | -0.223 | -0.157 | 0.108 | -0.096 | -0.175 | 0.198 | -0.087 | 0.287 | -0.12 |
| RDH11 (UniProt Q8TC12) | -0.121 | -0.019 | -0.028 | 0.003 | 0.136 | 0.001 | 0.113 | 0.019 | 0.094 | -0.086 |
| SENP6 (UniProt Q9GZR1) | 0.028 | -0.008 | -0.062 | 0.063 | -0.018 | -0.131 | 0.003 | -0.034 | 0.016 | 0 |
| RABGAP1L isoform 5 (UniProt Q5R372) | -0.027 | 0.017 | -0.053 | -0.056 | -0.014 |  |  | -0.071 |  |  |
| RCOR3 isoform 3 (UniProt Q9P2K3) | -0.142 | -0.011 | -0.15 | 0.142 | -0.019 | -0.073 | 0.075 | -0.044 | 0.026 | -0.062 |
| SGPL1 (UniProt O95470) | -0.014 | 0.03 | 0.04 | -0.031 | 0.064 | 0.012 | 0.1 | 0.015 | 0.08 | -0.157 |
| RPS19 (UniProt P39019) | -0.024 | 0.001 | 0.178 | 0.089 | 0.07 | 0.167 | 0.136 | 0.064 | 0.028 | -0.004 |
| RAVER1 (UniProt E9PAU2) | -0.086 | -0.376 | -0.624 | 0.413 | -0.069 | -0.322 | -0.186 | -0.087 | 0.105 | -0.065 |
| RNF167 (UniProt Q9H6Y7) | -0.03 | 0.064 | 0.055 | -0.021 | 0.035 | 0.059 |  | 0.042 |  | -0.006 |
| SDHAF4 (UniProt Q5VUM1) | 0.139 | 0.072 | 0.079 | 0.086 | -0.037 |  | -0.067 | -0.032 | -0.01 |  |
| SERPINA7 (UniProt P05543) | 0.339 | 0.395 | 0.018 | -0.169 | 0.147 | 0.056 | -0.145 | 0.061 | -0.085 | 0.078 |
| RIOK2 (UniProt Q9BVS4) | -0.073 | 0.033 | 0.169 | 0.067 | 0.195 | 0.138 | 0.014 | 0.069 | 0.05 | -0.009 |
| SCD (UniProt O00767) | 0.066 | 0.036 | 0.049 | -0.234 | 0.024 | 0.025 | -0.006 | -0.164 | 0.04 | 0.045 |
| RRAS2 isoform 4 (UniProt P62070) | 0.069 | 0.075 | 0.024 | 0.014 | -0.001 | -0.016 | 0 | 0.05 | -0.011 | 0.004 |
| ROMO1 (UniProt P60602) | 0.022 | -0.091 | 0.023 | 0.048 | 0.013 |  | -0.038 | -0.012 | 0.026 |  |
| RMC1 (UniProt Q96DM3) | -0.002 | -0.01 | -0.105 | 0.007 | 0.014 | -0.041 | 0.029 | 0.014 | -0.013 | -0.018 |
